# Screening data: PubChem, National Center for Advancing Translational Sciences (NCATS)
# Most compounds without a hit are left out; they make up all but 21% or so of the library.
# Pf growth 48h – P. falciparum growth inhibition at 48 hours (one generation). 5.9% of 310,000 active. P. falciparum luciferase growth in erythrocytes, 48 h. Potency, µM (top dose mostly 28.7 µM), without a hit: at the highest dose activity change, negative = inhibition, actives largely listed as inhibitors; note: potency is the fitted concentration of half-maximal effect; % is set by controls: 0 for no effect and ±100 for the full control effect
#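 A one-generation exposure of luciferase-tagged malaria parasites in RPMI 1640/Albumax erythrocyte culture, 37 C and 5% CO2. Inhibition is inferred from decreased luminescence after adding detection reagent.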
# Cycloheximide cs – counter-screen hit for Shiga toxin inhibitors, cycloheximide | cell reporter, cycloheximide protein synthesis inhibition counterscreen | max response, % | 12% of 300,000 active | AID 2314; in the data active = max response mostly above about 13%, no sharp cut-off; inactive = mostly below about 14%; note: read at 38.3 µM for the half of the compounds with a filed dose; 0% is about no effect
# HCMV antiviral – blocks human cytomegalovirus replication. activity change, negative = inhibition, % at 57.5 µM. HFF cells, HCMV-luciferase reporter, 72 h; active compounds read low. 4.5% of 410,000 active; in the data active = activity change below about -60%; inconclusive = no clear call, values can overlap the other calls; inactive = above about -39%; note: % is set by controls: 0 for no effect and ±100 for the full control effect
#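 Luciferase read-out from HCMV-luciferase-infected HFFs (MOI 1 PFU/cell) 72 h post infection at 37C; compounds added after 16 h cell attachment; activity normalized between buffer-only basal and Salinomycin (10uM) inhibitor controls.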
# Shiga inhibitor – Shiga toxin inhibition | Vero cells, Shiga toxin protein synthesis inhibition reporter | inhibition, % at 38.7 µM | 9.2% of 290,000 active; in the data active = inhibition mostly above about 28%, no sharp cut-off; inactive = mostly below about 43%; note: 0% is about no effect
# HCV inhibitor – inhibitors of hepatitis C virus infection; Huh7.5.1 HCVcc-Cre infection, luciferase reporter, 44 h; Potency, µM (titrated, usually from 41.8 µM), for inactives: at the highest dose activity change, negative = inhibition, usual class: inhibitors; 3.4% of 340,000 active; AID 651820; note: potency is the fitted concentration of half-maximal effect; % is set by controls: 0 for no effect and ±100 for the full control effect
#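 A cell-based infection assay in which seeded cells (1,000 per well) receive test compound after 4 h, are inoculated with HCVcc-Cre at approximately 0.5 moi, and are incubated 44 h before luminescence detection.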
# Pf growth 96h – inhibits malaria parasite growth, 96 h. P. falciparum luciferase reporter growth, 96 h. Potency, µM (titrated, usually from 28.7 µM), for inactives: at the highest dose activity change, negative = inhibition, most hits filed as inhibitors. 6.9% of 320,000 active. AID 504834; note: potency is the fitted concentration of half-maximal effect; % is set by controls: 0 for no effect and ±100 for the full control effect
#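 Parasite growth measured via integrated firefly luciferase reporter in P. falciparum. Infected erythrocytes at 2% hematocrit, 0.05% parasitemia final were treated 96 hours at 37 C under 5% CO2, and luminescence was read.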
# An asterisk follows results filed as active; ? = inconclusive; . = not tested or not shown; [ ] = remark or other dose. Unless noted, calls come from the whole dose curve; as a rule, active = well fitted inhibition curve with a large enough effect; inconclusive = small, poorly fitted or top-dose-only effect, or another doubt; inactive = no such curve, though single readings can be large or run the other way.
SMILES,Pf growth 48h,Cycloheximide cs,HCMV antiviral,Shiga inhibitor,HCV inhibitor,Pf growth 96h
COc1cccc(O)c1CN1CCC(Oc2ccc(C(=O)NCc3ccccn3)cc2)CC1,?,-2,?,-4,-4%,?
COc1ccc(-c2nnc(Nc3nc4c(OC)cccc4s3)o2)cc1,.,-4,2,-5,?,59%
CCc1ccc2ncc3c(-c4ccc(C)cc4)nn(CC(=O)Nc4ccc(C)cc4)c3c2c1,.,.,9,.,.,.
O=C(Cn1nc(C(=O)O)c2ccccc2c1=O)NC12CC3CC(CC(C3)C1)C2,16%,-2,-34,-4,5%,20%
COc1ccc(Cn2c(C3CC3)nc3ccc(NC(=O)c4ccco4)cc3c2=O)cc1,2.9µM*,24,108,47,?,2.1µM*
COc1cccc(C2CC(c3ccc(C)cc3)=NN2C(=O)c2ccccc2F)c1OC (centres undefined),5.2µM*,9,35,-5,?,4.1µM*
Cc1nn(C(C)C(=O)Nc2ccccc2C(F)(F)F)c(=O)c2c1sc1ccccc12 (centres undefined),.,.,16,.,.,.
CCc1ccc(C(=O)CSC2=C(C#N)C(c3ccco3)C(C(C)=O)=C(C)N2)cc1 (centres undefined),?,30*,.,32,.,37%
CC(C)(C)OC(=O)N/N=C\c1ccc(OC(=O)c2ccco2)cc1,257%,38*,19,79*,-12%,-13%
C=CCn1c(C)cc(C(=O)CSc2nnc(-c3cccc(S(=O)(=O)N(CC)CC)c3)o2)c1C,10µM*,16,-13,-17,8.9µM*,?
O=C(Nc1nnc(SCc2ccc(F)cc2)s1)C1CC(=O)N(c2ccc3c(c2)OCCO3)C1 (centres undefined),18%,15*,-35,1,13%,-11%
Cc1ccccc1-c1nnc(SCC(=O)NC2CCCC2)n1C,-11%,.,-14,.,8%,15%
CCNC(=O)c1c(C)oc2ncn(C)c(=O)c12,.,.,10,.,.,.
O=C(Nc1ccc(Cl)c(C(F)(F)F)c1)C1CCCN(S(=O)(=O)c2cnc[nH]2)C1 (centres undefined),?,2,0,-9,?,10µM*
CC1=NN(C(N)=S)C(=O)C1N=Nc1ccc(C)cc1C (centres undefined),.,29*,308,59*,.,8.3µM*
Oc1ccccc1/C=N/Nc1ccnc(SCc2ccccc2)n1,10µM*,24*,33,30,-9%,1.9µM*
Cc1ccc(-c2nc3ccc(NS(=O)(=O)c4ccccc4)cc3[nH]2)o1,.,66*,?,130*,-24%,97%
CC(C)C(=O)N1CCN(c2nc3ccc(Cl)cc3s2)CC1,96%,36*,-10,62*,?,79%
CC(=O)c1cccc(OCc2cc(C(=O)N(C)CCC3CCOCC3)no2)c1,2%,42*,62,68*,-10%,4%
CC(C)(C)C1CC=C2C(C#N)=C(N)C(C#N)(C#N)C(c3cccs3)C2C1 (centres undefined),.,-2,.,-6,.,?
COc1ccc2c(c1)CCc1c(C(=O)Nc3c(C)nn(Cc4c(Cl)cccc4Cl)c3C)noc1-2,.,.,-92*,.,.,.
Cc1nc2c(-c3ccc(F)cc3)c(C)nn2c(C)c1CCC(=O)NCc1cccc(Cl)c1,.,.,2,.,.,.
Cc1ccc(NC(=O)c2ncn(CCCN[C@H](C)c3cccc4ccccc34)n2)cc1C,.,.,-33,.,5%,.
O=C(CCCC(=O)NN=Cc1ccc(Cl)cc1Cl)NN=Cc1ccc(Cl)cc1Cl,.,.,-24,.,?,.
Fc1ccc(Oc2ccnc(Cl)n2)c(Cl)c1,.,.,-5,.,19%,.
SMILES,Pf growth 48h,Cycloheximide cs,HCMV antiviral,Shiga inhibitor,HCV inhibitor,Pf growth 96h
Cn1c(SCC(=O)NNC(=O)c2ccc(Cl)cc2)nnc1-c1cccnc1,20%,-3,-8,-4,9%,-10%
CCO[C@H]1OC(C(=O)N2CCN(Cc3ccc4c(c3)OCO4)CC2)=C[C@@H](C2CC2)[C@@H]1CCCO,?,0,-26,-2,-23%,7.4µM*
Cc1ccc(C(=O)CSc2ncnc3ccccc23)o1,15%[5.75 µM],26*,-60*,110*,4%,15%
CN(C)c1ncc(C2=C(Cl)C(=O)C(N3CCCC3)=C(Cl)C2=O)s1,.,.,-64*,.,7.9µM*,.
O=C(COc1ccc(Cl)cc1Cl)N/N=C/c1ccc[nH]1,3%,44*,-40,35*,6.3µM*,10%
O=C(NCc1cc2ccccc2[nH]1)c1ccccc1F,77%,38*,-4,.,3%,?
COc1cc(NC(=O)C2CCCC2)c(OC)cc1Cl,.,-2,?,-18,-7%,9.3µM*
Cc1onc(-c2ccccc2)c1C(=O)OCC(=O)Nc1cccc(Cl)c1,12µM*,.,?,.,?,?
Cc1ccc(OCCSc2nc3ccccc3n2CC(=O)N2CCCCC2)cc1C,.,.,-9,.,.,.
Cc1ccc(NC(=O)C(=O)N2CCCC2)cc1Cl,97%,39*,67,116*,8%,40%
CCOC(=O)c1csc(-n2nc(C)cc2C(F)(F)F)n1,?,33*,86,38,-12%,11%
Nc1nc2ccccc2n1S(=O)(=O)c1ccccc1,.,.,-5,.,.,.
O=C(CCN1C(=O)/C(=C/c2ccccc2)SC1=S)NC1CCS(=O)(=O)C1 (centres undefined),?,12,?,7,-3%,13µM*
Oc1ccccc1/C=N/Nc1ncc(Br)cn1,2.1µM*,66*,-98*,74*,?,-102%
CCOc1ccc(C(=O)c2cn(CC(=O)Nc3cccc(OC)c3)c3cc4c(cc3c2=O)OCCO4)cc1,.,.,14,.,.,.
O=C(Nc1ccc(Cl)c(Cl)c1)N1CC=CCC1,273%,33*,4,86*,-23%,74%
CCCn1c(-c2ccccc2)nc2c(=O)n(C)c(=O)[nH]c21,74%,-4,-3,-19,9%,19%
CCOC(=O)c1c(C)n(C)c2ccc(O)c(CN(C)C)c12,-7%,0,?,-11,-19%,19%
CCN(CC)c1ccc(NC(=O)CN2CCN(CC(=O)Nc3ccc(OC)cc3)CC2)cc1,?,-2,62,-7,-22%,0%
Cc1c(C(=O)N2CCCCCC2)c(S(=O)(=O)NCc2ccccc2)c(C)n1C,.,.,-14,.,.,.
CC(C)CC(=O)Nc1cccc(-c2nc3ccccc3o2)c1,0%,22*,-28,62*,?,?
CC(=O)c1nc2ccccc2n1S(=O)(=O)c1ccc(C)cc1,100%,23*,-9,3,2%,3%
